This is part of a sample that, as a whole, favours compounds with a hit. Of some 83,000 tested, about 20% had one in any assay.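 Single-dose data. Exposure time 48 hours. Values below 10 considered active.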 A number with no mark means an inactive call. The source made the active and inactive calls.
Legend:
Test in all cases: NCI-60 one-dose screen, 48 h (100 = growth as untreated, 0 = no growth, -100 = all killed)
Details in all cases: 10 µM unless noted
NCI-H23 lung = system: NCI-H23 lung
NCI-H322M lung = system: NCI-H322M lung
HOP-62 NSCLC = system: HOP-62 NSCLC
NCI-H460 lung = system: NCI-H460 lung
HOP-92 NSCLC = system: HOP-92 NSCLC
NCI-H522 lung = system: NCI-H522 lung
A549/ATCC NSCLC = system: A549/ATCC NSCLC
786-0 renal = system: 786-0 renal
COLO 205 colon = system: COLO 205 colon
DU-145 prostate = system: DU-145 prostate
K-562 leukemia = system: K-562 leukemia
MALME-3M melanoma = system: MALME-3M melanoma
MDA-MB-231 breast = system: MDA-MB-231 breast
RXF 393 renal = system: RXF 393 renal
SF-268 CNS = system: SF-268 CNS
SF-295 CNS = system: SF-295 CNS
SF-539 CNS = system: SF-539 CNS
UACC-257 melanoma = system: UACC-257 melanoma
M14 melanoma = system: M14 melanoma
HCT-15 colon = system: HCT-15 colon

SMILES | growth (NCI-H23 lung) | growth (NCI-H322M lung) | growth (HOP-62 NSCLC) | growth (NCI-H460 lung) | growth (HOP-92 NSCLC) | growth (NCI-H522 lung) | growth (A549/ATCC NSCLC) | growth (786-0 renal) | growth (COLO 205 colon) | growth (DU-145 prostate) | growth (K-562 leukemia) | growth (MALME-3M melanoma) | growth (MDA-MB-231 breast) | growth (RXF 393 renal) | growth (SF-268 CNS) | growth (SF-295 CNS) | growth (SF-539 CNS) | growth (UACC-257 melanoma) | growth (M14 melanoma) | growth (HCT-15 colon)
COc1ccc(CN2CCCC(C(=O)c3ccc(C(F)(F)F)cc3)C2)c(O)c1 (stereo not given) | 37.3% | 80.6% | 37.5% | 7.11% (active) | 36.5% | -36.6% (active) | 32.3% | 41.5% | -23.1% (active) | 50.6% | 7.39% (active) | 12.7% | 7.33% (active) | 20.4% | 30.5% | -20.8% (active) | 14.8% | 40.1% | 18.9% | 25.7%
C=C[C@@H]1CCC/C=C/[C@@H]2C[C@H](O)C[C@H]2[C@H](O)/C=C/C(=O)O1 | 5.64% (active) | 38.3% | 19.2% | 13.5% | 25.5% | -24.5% (active) | 22.6% | -12.9% (active) | -78.4% (active) | 21.1% | 11.4% | -12.5% (active) | -47.9% (active) | -5.1% (active) | 8.16% (active) | 14.6% | 30.3% | 33.5% | 21% | 11.6%
O=c1c(-c2nc3ccccc3[nH]2)cc2ccccc2n1Cc1cn(Cc2ccccc2Cl)nn1 | 56.9% | 52.3% | 35.1% | 6.86% (active) | 11.3% | 45.1% | 15.4% | -20.2% (active) | 54% | 18.1% | 30.7% | 5.45% (active) | -21% (active) | 13.1% | 45.2% | 32.9% | 4.13% (active) | 56.8% | 38.4% | 19.7%
Cc1cc(Br)c(N)c(Br)c1 | 97% | 105% | 87.9% | 104% | 106% | 86.3% | 73.3% | 93.3% | 106% | 108% | 90% | 104% | 103% | 106% | 106% | 95.9% | 95.5% | 77.5% | 89.3% | 96.1%
CCOc1cccc(/C=N\Nc2nc(=O)cc(C(=O)OC)s2)c1O | 85.7% | 54.2% | 85.6% | 44% | 60.1% | 79.3% | 63.1% | 83.9% | 91.6% | 103% | 50.8% | 66.8% | 78.7% | 97% | 76% | 57.5% | 82.6% | 78.2% | 63.7% | 45.6%
CCOC(=O)c1c(C=O)nc2ccccc2c1/C=C/c1ccc(Cl)cc1 | 100% | 99.8% | 103% | 100% | 92.8% | 78.8% | 96.4% | 106% | 119% | 96.3% | 61.7% | 100% | 87.7% | 99.5% | 91.2% | 101% | 90.9% | 105% | 91.6% | 89.6%
Clc1ncccc1Nc1ccc2nnc(-c3ccncc3)n2n1 | 93.2% | 106% | 102% | 103% | 110% | -58.6% (active) | 102% | 101% | 109% | 107% | 66.8% | 98.5% | 105% | 114% | 93.3% | 105% | 99.7% | 102% | 98.6% | 87.1%
c1ccc2cc3c(Nc4ccc(N5CCOCC5)cc4)ccnc3cc2c1 | 95% | 111% | 100% | 86.5% | 104% | 97.5% | 85% | 91.6% | 106% | 97.2% | 72.7% | 98.1% | 91.3% | 92% | 87.6% | 98% | 92.4% | 108% | 99.9% | 91.1%
O=C1OC(c2ccccc2)(c2ccccc2)c2ccsc21 | 113% | 90.7% | 117% | 98.8% | 87.1% | 92.6% | 101% | 103% | 121% | 104% | 87% | 87.2% | 100% | 114% | 97.3% | 97.2% | 98.9% | 103% | 106% | 95.2%
COc1ccc(N)c(-c2cc3c(c4c2[nH]c2ccc(OC)cc24)CCCC3)c1 | 91.2% | 71.5% | 70.4% | 83.1% | 72.2% | 57.1% | 64.1% | 78.3% | 102% | 83.7% | 76.8% | 108% | 77.6% | 87.1% | 73.8% | 88.8% | 98% | 67.9% | 78.5% | 58.6%
COc1ccc(CCN2C(=O)CCSC2=S)cc1 | 80% | 87.6% | 18.6% | 77% | 41.9% | 11.1% | 96.6% | 16.8% | 36.3% | 13.8% | 29.2% | 76.7% | 59.2% | 18.7% | 46.2% | 67.2% | 7.31% (active) | 85.4% | 61.2% | 12.4%
O=C(Nc1ccc(N2CCNCC2)cn1)c1[nH]ncc1Nc1ncnc2sc3c(c12)CCC3 | 10.7% | 63.8% | 76.2% | -59.2% (active) | 37.9% | 35.9% | -51.7% (active) | -85.5% (active) | 22.8% | -52.1% (active) | -65.2% (active) | -47.7% (active) | -48.9% (active) | 18.6% | 37.8% | 104% | -51% (active) | 67.8% | -60.7% (active) | -85.6% (active)
CN(C)CCNc1cc(-c2ccccc2)nc2ccccc12 | -32.9% (active) | 8.29% (active) | -65.4% (active) | 0.75% (active) | -68.6% (active) | -90.6% (active) | -53.8% (active) | -79.2% (active) | -73.7% (active) | -62.1% (active) | 0.508% (active) | -77.3% (active) | -33.7% (active) | -91.1% (active) | -53.3% (active) | -71.5% (active) | -74.4% (active) | -74.5% (active) | -20.4% (active) | 6.92% (active)
COc1ccccc1N1C(=N)S/C(=C\c2ccc(OCc3ccccc3F)cc2)C1=O | 79.8% | 81.6% | 98.8% | 77.4% | 81.1% | 65.7% | 80.3% | 87.9% | 112% | 102% | 62.2% | 118% | 51.4% | 65.8% | 82% | 95.1% | 106% | 90.9% | 70.7% | 81.3%
Oc1c(C(Nc2ccccn2)c2cccc(Oc3ccccc3)c2)ccc2cccnc12 (stereo not given) | -73.3% (active) | -94.4% (active) | -95.7% (active) | -86.3% (active) | -86.9% (active) | -84.7% (active) | -81.8% (active) | -81.4% (active) | -90.8% (active) | -96% (active) | -64.1% (active) | -74.8% (active) | -89.3% (active) | -92% (active) | -86.7% (active) | -86.9% (active) | -93.1% (active) | -77.1% (active) | -68.6% (active) | -57.6% (active)
CCOC(=O)C1=CN(C)C=C(C(=O)OCC)C1c1cc(Br)c(OCC)c(OC)c1 | 65.9% | 98.6% | 55.6% | 34.5% | 2.87% (active) | 52.2% | 66.1% | 59.9% | -59.7% (active) | 84% | -20.4% (active) | -1.58% (active) | 36.8% | 49.9% | 73.3% | -47.3% (active) | 58.9% | -50% (active) | -37.3% (active) | 14.7%

Source: PubChem BioAssay (NCI)
